HT1080NT lethal – qHTS for induction of synthetic lethality in tumor cells producing 2HG: qHTS for the HT-1080-NT fibrosarcoma cell line; HT-1080-NT fibrosarcoma viability, CellTiter-Glo ATP luminescence, 48 h; Potency, µM (highest dose often 46.1 µM), for the others: top-dose activity, negative = less viability, hits mostly cytotoxic; 1.6% of 360,000 active; AID 686970, 2013;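 note: NT is the 2HG producing partner of a matched IDH1 knockdown line; 0% = DMSO-treated cells and -100% = media-only wells without cells; nearly all actives have a fitted effect of over 55% in size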
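Read-out is CellTiter-Glo luminescence after 10 minutes at room temperature, following 48 hours' compound treatment of HT-1080-NT cells (750 cells/well, RPMI, 5% FBS, 37 degrees C).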
HT1080 IDH1KD tx – qHTS for induction of synthetic lethality in tumor cells producing 2HG: qHTS for the HT-1080-IDH1KD cell line. AID 686971, 2013. 2% of 360,000 active. Potency, µM (highest dose often 46.1 µM), without a hit: top-dose activity, negative = toxicity, hits mostly cytotoxic. HT-1080 IDH1 knockdown viability, ATP luminescence, 48 h;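 note: 0% = DMSO wells and -100% = cell-free medium wells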
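Knockdown cells (IDH1KD HT-1080) received compounds 2 h after plating at 750 cells/well and were kept 48 h at 37 °C in 5% FBS RPMI. A CellTiter-Glo luminescence read gave % activity for curve fitting.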
KB-3-1 tox – qHTS assay for MDR1-selective chemotherapeutics: Primary screen using the parental adenocarcinoma cell KB-3-1. KB-3-1 viability, CellTiter-Glo ATP luminescence, 72 h. Potency, µM (top dose mostly 46.1 µM), usual class: cytotoxic. 1.4% of 400,000 active; note: % is set by controls: 0 for no effect and ±100 for the full control effect; nearly all actives have a fitted effect of over 60% in size
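Screening of KB-3-1 cells (DMEM, 10% FBS, phenol-red free) ran from lowest to highest compound concentration; after 72 h at 37 °C viability was read luminescently and curves fitted.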
SW480 rerep – A quantitative high throughput screen for small molecules that induce DNA re-replication in SW480 colon adenocarcinoma cells; SW480 DNA re-replication, Hoechst DNA content imaging, 48 h; Potency, µM (top dose mostly 46.1 µM), without a hit: at the highest dose re-replication activation, most hits filed as activators; 1.8% of 340,000 active; note: % of control where 0% means no effect; nearly all actives have a fitted effect of over 55% in size
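SW480 cells exposed to compounds for 48 hr at 37 C, 5% CO2, then Hoechst-stained 40 min. Nuclear DNA content imaged by fluorescence scanning (405 nm excitation, 500-530 nm emission); re-replication scored as increased high-intensity nuclei.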
KB-V1 cytotox – qHTS assay for MDR1-selective chemotherapeutics: Primary screen using the drug-selected MDR subline cells KB-V1. Potency, µM (top dose mostly 46.1 µM), hits mostly cytotoxic. AID 1347076, 2019. 3.4% of 400,000 active. KB-V1 MDR cells viability, CellTiter-Glo, 72 h; note: % is set by controls: 0 for no effect and ±100 for the full control effect; nearly all actives have a fitted effect of over 60% in size
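Potencies derive from concentration-effect curves fitted to normalized luminescence (CellTiter-Glo) of KB-V1 cells treated for 72 h at 37 degrees C in phenol-red-free DMEM containing 10% FBS.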
MCF10A rerep – A quantitative high throughput screen for small molecules that induce DNA re-replication in MCF 10a normal breast cells; MCF 10A DNA re-replication, Hoechst nuclear intensity, 48 h; Potency, µM (series often up to 46.1 µM), for inactives: top-dose activity, positive = re-replication, hits mostly activators; 2.9% of 350,000 active; AID 624296, 2012; note: % of control where 0% means no effect; nearly all actives have a fitted effect of over 50% in size
The depositor's hits bear a star; i = inactive; ? = inconclusive; nt = no result shown; [ ] = remark or other dose. Hits are enriched below; roughly 8% of the tested compounds scored in any of these assays. Calls come from the whole dose curve; as a rule, active = well fitted curve in the direction sought with a large enough effect; inconclusive = small, poorly fitted or top-dose-only effect, or another doubt; inactive = no such curve, though single readings can be large; an effect the other way counts as inactive or inconclusive. Potency is the fitted concentration of half-maximal effect.

SMILES	HT1080NT lethal	HT1080 IDH1KD tx	KB-3-1 tox	SW480 rerep	KB-V1 cytotox	MCF10A rerep
COc1cc2nc(CCc3nc4cc(OC)c(OC)cc4[nH]3)[nH]c2cc1OC	nt	nt	i	nt	i	nt
Cc1ccc[n+](CC(=O)/C=C2\N(C)c3ccccc3C2(C)C)c1	-18%	?	7.3µM*	1%	?	20%
Cc1ccc2nc3c(cc(C(=O)NCc4ccco4)c(=N)n3Cc3ccco3)c(=O)n2c1	-5%	4%	i	24%	i	?
CCN(CC)c1ccc(C(=C2C=CC(=[N+](CC)CC)C=C2)c2ccccc2)cc1	2.6µM*	1µM*	0.026µM*	?	?	?
Cc1ccc(CCNC(=O)c2ccc3c(c2)N(Cc2ccccc2F)C(=O)c2ccccc2S3=O)cc1 (centres undefined)	nt	nt	i	nt	i	nt
COc1cc2c(cc1OC)C(C)N(C(=O)c1cccc([N+](=O)[O-])c1)CC2 (centres undefined)	-9%	-27%	i	1%	?	17%
O=C(CNc1cccc(C(F)(F)F)c1)Nc1cccc(S(=O)(=O)N2CCCC2)c1	-8%	-15%	?	2%	?	12%
Cc1cc(N)n2ncc(-c3ccc(Cl)cc3)c2n1	?	?	18µM*	6%	?	?
Cc1ccc2c(CN(C)Cc3ccccc3)cc(=O)oc2c1	?	-22%	i	nt	i	nt
NS(=O)(=O)c1ccc(NC2=CC(=O)C(=O)c3ccccc32)cc1	?	?	?	3.3µM*	i	?
CCOC(=O)c1ccc(Nc2nc(=O)c3cccnc3s2)cc1	?	2.2µM*	i	1%	6.5µM*	?
Cn1c(/C=C/c2ccccc2)nc2ccccc21	?	?	i	-2%	i	13%
CC(=O)Oc1ccc(C(=C2CCCCC2)c2ccc(OC(C)=O)cc2)cc1	nt	nt	nt	1%	nt	1%
C=CCNc1nc(NCc2ccc(NC(C)=O)cc2)c2sc(-c3ccccc3)cc2n1	18µM*	-21%	?	nt	?	nt
Cc1cccc(NC(=S)Nc2cccc(C(F)(F)F)c2)n1	-3%	-7%	?	-2%	?	8%
COc1cccc(C(=O)Nc2ccccc2C(=O)OCc2cc(=O)n3nc(C4CC4)sc3n2)c1	nt	nt	i	nt	i	nt
Fc1ccc(-c2cc3nc(-c4ccccc4)cc(N4CCOCC4)n3n2)cc1	9%	-1%	i	?	i	?
O=C(NNc1nc2ccc(Cl)cc2s1)c1cc(-c2cccs2)nc2ccccc12	?	?	?	?	?	18µM*
Cc1ccccc1NC(=O)c1oc(=O)c2ccccc2c1-c1ccccc1	-14%	-8%	i	-1%	i	8%
O=C1c2ccc3c4c(ccc(c24)C(=O)N1c1cccc(O)c1)C(=O)N(c1cccc(O)c1)C3=O	?	?	16µM*	2.6µM*	i	13µM*
COc1ccc2c(c1)c(=O)oc1cc(OCC(=O)NC3CCCCC3)ccc12	14%	8%	i	-1%	i	10µM*
COc1ccc(C2=NOC(C(=O)NCc3ccc(F)cc3)C2)cc1OC (centres undefined)	1.3µM*	1.1µM*	i	2.1µM*	0.52µM*	1.6µM*
COc1ccc(CCC(=O)O)cc1	nt	nt	i	nt	i	nt
COc1ccc2nc(SCC(=O)c3c(C)[nH]c4ccccc34)nc(C)c2c1	nt	nt	i	nt	?	nt
Cc1ccc(N2C(=O)c3cccc4c([N+](=O)[O-])ccc(c34)C2=O)c2cccnc12	?	?	0.065µM*	2.1µM*	?	2.6µM*
SMILES	HT1080NT lethal	HT1080 IDH1KD tx	KB-3-1 tox	SW480 rerep	KB-V1 cytotox	MCF10A rerep
Cc1cc(C)c(NC(=O)CCCn2c(C)c3cnn(-c4ccccc4)c(=O)c3c2C)c(C)c1	nt	nt	i	nt	i	nt
N#C/C(=C\c1ccc([N+](=O)[O-])cc1)C(=O)NCCCn1ccnc1	14%	-9%	?	0%	i	?
O=C(Nc1nc2n(n1)C(c1ccc(F)cc1)C=C(c1ccc(Cl)cc1)N2)c1ccc([N+](=O)[O-])cc1 (centres undefined)	nt	nt	?	nt	i	nt
CCc1cnc2c(c1SC(C(C)=O)C(=O)N(C)C)c(=O)n(C)c(=O)n2C (centres undefined)	nt	nt	i	nt	i	nt
Cc1ccc(Cl)cc1-n1ncc2c(NCCC3=CCCCC3)ncnc21	nt	nt	i	nt	?	nt
O=C(Nc1ccc(C(F)(F)F)cc1Cl)c1ccc(Cn2cc(Br)cn2)o1	-4%	?	i	-2%	i	13µM*
Cc1ccccc1OCCn1cc(C=O)c2ccccc21	-29%	?	?	-1%	16µM*	?
O=C(NCc1ccc(Cl)cc1)c1ccccc1CCc1ccccc1	-2%	-6%	i	5%	21µM*	?
COC(=O)c1c(C(=O)c2ccc(Br)cc2)n(C)c2ccccc12	-1%	-11%	?	8%	21µM*	12%
COc1cc(C(=O)Nc2ccc(-c3cc(C(F)(F)F)nn3-c3ccccc3)cc2)cc(OC)c1OC	nt	nt	?	nt	i	nt
Cn1nnnc1N=N/C(=N/Nc1ccccc1)c1ccccc1	?	7.3µM*	i	?	?	?
O=[N+]([O-])c1cc(Br)c(Nc2ccccc2)c([N+](=O)[O-])c1	?	3.3µM*	?	?	16µM*	?
CCC(=O)NC(=S)Nc1ccc(N2CCOCC2)cc1	12%	18%	i	1%	i	5%
Cc1nc(-c2ccc(Cl)cc2)sc1CCNC(=O)C(=O)Nc1ccc2c(c1)OCCO2	nt	nt	i	nt	i	nt

Screens deposited in PubChem BioAssay by National Center for Advancing Translational Sciences (NCATS).
